Shown are actives, neighbours in structure and some others; about 2.8% of the full set was active somewhere.
Six1-Eya2 blk = Six1/Eya2 interaction inhibition | hit rate 0.56% among 360,000 | AlphaScreen GST-Six1/His-Eya2 binding, biochemical; hits give low values | activity change, % (no concentration beside the values) | Q15475+O00167; in the data active means activity change below about -65%; inconclusive means mostly about -30% to -63%; further: on the % scale 0 is the no-effect control and ±100 the full control effect
Target sequence (O00167 whole entry, looked up): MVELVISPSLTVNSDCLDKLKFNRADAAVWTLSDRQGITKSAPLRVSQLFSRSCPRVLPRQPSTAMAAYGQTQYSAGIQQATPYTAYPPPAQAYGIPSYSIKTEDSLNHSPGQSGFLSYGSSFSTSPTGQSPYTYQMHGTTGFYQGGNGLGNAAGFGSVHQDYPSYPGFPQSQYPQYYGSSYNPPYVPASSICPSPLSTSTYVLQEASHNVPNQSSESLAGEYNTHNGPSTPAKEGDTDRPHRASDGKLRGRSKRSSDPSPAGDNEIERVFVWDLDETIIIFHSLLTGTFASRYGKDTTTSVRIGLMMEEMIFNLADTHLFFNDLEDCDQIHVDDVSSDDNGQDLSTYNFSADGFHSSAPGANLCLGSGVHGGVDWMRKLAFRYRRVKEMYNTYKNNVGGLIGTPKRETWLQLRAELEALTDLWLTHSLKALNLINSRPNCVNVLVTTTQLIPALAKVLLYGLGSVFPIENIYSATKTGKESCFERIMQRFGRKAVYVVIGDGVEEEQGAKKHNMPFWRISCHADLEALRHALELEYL
Target sequence (Q15475 whole entry, looked up): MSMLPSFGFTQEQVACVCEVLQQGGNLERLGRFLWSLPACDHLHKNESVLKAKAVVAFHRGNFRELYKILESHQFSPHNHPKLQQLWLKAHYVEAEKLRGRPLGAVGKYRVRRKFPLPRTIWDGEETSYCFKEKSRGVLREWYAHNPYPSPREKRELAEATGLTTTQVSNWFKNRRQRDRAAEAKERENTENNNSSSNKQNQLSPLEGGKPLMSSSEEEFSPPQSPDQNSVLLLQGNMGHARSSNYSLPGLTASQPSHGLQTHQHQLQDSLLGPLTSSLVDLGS
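AlphaScreen with GST-Six1 and His-Eya2 (5X mix: 250 nM and 500 nM), glutathione donor and nickel acceptor beads; buffer 50 mM Tris pH 8.0, 300 mM NaCl, 1 mM TCEP; 1 h at 37 C in the dark.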
HepG2 viability = kills HepG2 cells in TGF-b inhibitor counter-screen; hit rate 0.76% among 410,000; AID 588856; Potency, µM (doses to about 46.1 µM), for inactives: at the highest dose activity change, negative = cytotoxicity, actives largely listed as cytotoxic; HepG2 CAGA-GFP viability, ATP luminescence, 18 h; further: potency means the concentration at half of the fitted maximal effect
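HepG2 CAGA-GFP cells (1000/well, DMEM with 1% FBS) received compound, then TGF-beta at 500 pg/mL final, and were incubated 18 hours at 37 degrees C. Viability was read by CellTiter-Glo luminescence. Media-only wells were set as complete cell-killing and DMSO as no toxicity.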
ATXN2 expr inh = inhibitors of ATXN2 expression. Potency, µM (titrated, usually from 57 µM), for the others: at the top dose activity change, negative = inhibition, hits mostly inhibitors. hit rate 0.72% among 360,000. HEK-293 ATXN2-luciferase reporter, luminescence, 24 h. AID 1745845; further: potency means the concentration at half of the fitted maximal effect; on the % scale 0 is the no-effect control and ±100 the full control effect; nearly all actives have a fitted effect of over 55% in size
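qHTS (up to 57 uM final) was run with 24 h compound exposure of reporter cells at 37 °C. Each well was multiplexed: SteadyGlo luminescence measured ATXN2-luciferase expression after a fluorogenic Gly-Phe-AFC viability readout (25 uM final).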
CtBP-E1A blk = CtBP/E1A binding inhibition | AlphaScreen GST-E1A/His-CtBP binding, 1536-well; hits give low values | activity change, % (no concentration beside the values) | hit rate 0.49% among 340,000; in the data active means activity change below about -65%; inconclusive means mostly about -30% to -63%; further: on the % scale 0 is the no-effect control and ±100 the full control effect
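AlphaScreen with 125 nM GST-E1A and 125 nM His-CtBP (5X stocks) in Tris pH 8.0, 300 mM NaCl, BSA, Tween 20, TCEP. Compounds preincubated 2 h at 37 deg C, then glutathione donor/nickel acceptor beads added for 1 h at 37 deg C in dark.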
TGFb inhibitor = blocks TGF-b signaling | HepG2 CAGA-GFP TGF-b/SMAD3 reporter, GFP fluorescence, 18 h; TGF-beta stimulated, 500 pg/mL final | Potency, µM (titrated, usually from 46.1 µM), for the others: at the top dose activity, negative = inhibition, usual class: inhibitors | hit rate 1.2% among 410,000; further: potency means the concentration at half of the fitted maximal effect; on the % scale 0 is the no-effect control and ±100 the full control effect; nearly all actives have a fitted effect of over 65% in size
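HEPG2 CAGA-GFP cells (1000/well, DMEM with 1% FBS) were pre-incubated 2 h at 37 degrees C, given compound by pin tool, then stimulated with TGF-beta at 500 pg/mL final for 18 h before per-cell GFP fluorescence imaging.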
S2 tox = viability counter-screen for ATXN expression inhibitors; S2 cells (HEK-293 line with an ATXN2-luciferase reporter) viability, CellTiter-Fluor protease fluorescence, 24 h; Potency, µM (highest dose often 56.7 µM), actives largely listed as cytotoxic; hit rate 0.49% among 400,000; AID 651635; further: potency means the concentration at half of the fitted maximal effect; nearly all actives have a fitted effect of over 40% in size
* hit, by the source's call; i = inactive; ? = inconclusive; · = not tested or not shown; [ ] = remark or other dose. Unless noted, the call rests on the fitted dose curve; in most records, active means well fitted curve in the direction sought with a large enough effect; inconclusive means small, poorly fitted or top-dose-only effect, or another doubt; inactive means no such curve, though single readings can be large; an effect the other way counts as inactive or inconclusive.

SMILES	Six1-Eya2 blk	HepG2 viability	ATXN2 expr inh	CtBP-E1A blk	TGFb inhibitor	S2 tox
CCOc1ccc2c(ccc(/C=C/c3cc(C)c4cccnc4c3O)[n+]2C)c1	-90*	-103%	?	-94*	7.1µM*	7.5µM*
CC1(C(=O)Nc2ccc3c(c2)OCO3)CCN1C(=O)CCc1ccc(Cl)cc1Cl (stereo not drawn)	-12	-18%	-7%	-6	-3%	28µM*
Cc1ccc2c(C)c(C(=O)N(Cc3ccc(Cl)cc3)C3CCS(=O)(=O)C3)oc2c1 (stereo not drawn)	·	6%	-30%	·	11µM*	?
Cc1ccc(N=C2C(=O)Nc3ccccc32)cc1	-1	-3%	·	·	-1%	?
CN1C(=O)C(C)(C)c2cc(S(=O)(=O)NCc3ccc(C(=O)Nc4ccc(Cl)cc4)cc3)ccc21	·	-28%	·	·	4µM*	·
O=C(NCCCn1ccnc1)c1nn2c(C(F)(F)F)cc(-c3ccc(Br)cc3)nc2c1Cl	-18	5.6µM*	?	?	18%	?
CCCCCCCCN1C(=O)[C@H](CC(=O)NCc2ccc(OC)c(OC)c2)C[C@@]2(C(=O)OCC)CCCC=C12	-18	·	?	-12	·	14µM*
COc1cc(OC)nc(Nc2nc(C(N)Cc3ccc(F)cc3)cs2)n1 (stereo not drawn)	-5	-83%	?	?	?	?
Cc1cccc(N2CCN(CCCNC(=O)C3CCCN(c4ncnc5c4nc4n5CCCCC4)C3)CC2C)c1 (stereo not drawn)	-11	-21%	25µM*	?	?	18µM*
O=C1CSC(=S)N1N=Cc1c(O)ccc2ccccc12	-88*	-14%	-12%	-89*	?	i
C=Cc1ccc(Cn2c(C(=O)O)c(CNCCc3ccco3)c3ccc(C)cc32)cc1	·	-76%	-32%	·	?	·
O=C(O)C1Nc2c(C(=O)N3CCOCC3)cccc2C2C=CCC12 (stereo not drawn)	-74*	1%	2%	-29	0%	i
CC(C)OC(=O)c1cccc(C(=O)OCc2ccco2)n1	1	7.1µM*	-3%	3	-13%	i
CC(C)(C)c1ccc2c(c1)C(=O)c1ccccc1C2=O	-24	-40%	76%	-22	?	i
O=C(Nc1ccc(Cl)c([N+](=O)[O-])c1)c1ccc(NCCCN2CCOCC2)c([N+](=O)[O-])c1	-1	-15%	32µM*	6	7%	?
Cc1ccc(Nc2c(-c3ccccn3)nc3cc(C)ccn23)cc1	-82*	-38%	3.5µM*	-93*	?	?
CCOC(=O)c1cccc(NC(=O)NC2COc3ccccc3C2)c1 (stereo not drawn)	·	-21%	·	·	-28%	·
O=C(O)c1cccc(Nc2ccc([N+](=O)[O-])c3nonc23)c1	-9	6%	5%	0	3%	16µM*
COc1c(OC(C)=O)ccc(/C=C/c2ccc3cccc(OC)c3n2)c1[N+](=O)[O-]	-8	-49%	8%	-8	-9%	i
CC(=O)Nc1cc([N+](=O)[O-])cc(NC(C)=O)c1NC(C)=O	·	0%	·	·	23%	·
CCCN1CCN(c2ncnc3sc(C(=O)Nc4ccc(C(C)C)cc4)c(C)c23)CC1	·	-39%	?	·	?	·
O=C(Nc1ccccc1)c1cc(C2CCCN(C(=O)c3ccccc3)C2)on1 (stereo not drawn)	1	-17%	42%	7	-9%	i
O=C(NNc1ccccc1Br)C(O)(c1cccc(C(F)(F)F)c1)c1cccc(C(F)(F)F)c1	0	-103%	?	3	7.9µM*	·
CCc1ccccc1Nc1cc(C(=O)NCCCN(C)C2CCCCC2)c2ccccc2n1	·	-84%	?	·	?	16µM*
O=c1c(Cl)c2oc3ccccc3nc-2c2ccccc12	-25	-48%	-3%[11.3 µM]	-26	5µM*	i
SMILES	Six1-Eya2 blk	HepG2 viability	ATXN2 expr inh	CtBP-E1A blk	TGFb inhibitor	S2 tox
O=C(CC1C(=O)N(c2ccccc2)C(=O)N1CCC1=CCCCC1)Nc1ccc(F)cc1 (stereo not drawn)	·	-39%	-22%	·	11µM*	?
S=C1SCN(Cc2cccs2)CN1Cc1cccs1	9	-85%	·	0	13µM*	?
Cc1cccc2c1Sc1ccc(Cl)cc1CC2N1CCNCC1 (stereo not drawn)	0	-156%	?	17	?	16µM*
COc1ccccc1CN(Cc1c(Cl)cccc1Cl)S(=O)(=O)c1ccc(Br)cc1	·	10%	·	·	14%	·
Oc1c(CN2CCN(c3ccccc3)CC2)cc(Br)c2cccnc12	-19	-42%	4.5µM*	-26	?	?
Cc1ccc(-c2nc(SCCOc3ccccc3C)n3[nH]c(=O)cc3n2)cc1	·	-51%	?	·	11µM*	?
Cc1cc(C)cc(NC(=O)c2sc3nc4n(c(=O)c3c2C)N=C(c2ccc(F)cc2)CS4)c1	·	6%	6%	·	4%	i
Cc1c(Cl)cccc1N1CC(c2nc3ccccc3n2Cc2ccccc2F)CC1=O (stereo not drawn)	·	-31%	0%	·	?	32µM*
O=C(Nc1cc(Cl)cc(Cl)c1)c1ccc(F)c(S(=O)(=O)NCc2ccccc2Cl)c1	·	-111%	·	·	?	·
Cc1ccc(NC(=S)NNC(=O)c2nn(C)cc2Cl)cc1	-18	-6%	1%	-28	10%	i
COC(=O)[C@@]1(Cc2ccc(OC)cc2)[C@@H]2C(=CC(=O)[C@H]2CC(=O)C(=O)N2CCCC2)CN1C(=O)c1ccccc1	4	-46%	?	4	?	28µM*
Clc1ccc(-c2nnc(Sc3nc4ccccc4o3)c3ccccc23)cc1	-9	-95%	?	-3	?	?
CCOc1ccc(C2=C(C(C)=O)Sc3nnc(C)n3N2C(C)=O)cc1	·	-58%	·	·	7.9µM*	·
O=[N+]([O-])c1ccc(O)c(/C=N/n2c(-c3ccccc3)n[nH]c2=S)c1	-1	-18%	-7%	-3	-7%	i
O=C(c1cn(C2CCCN(Cc3cc(Cl)ccc3O)C2)nn1)N1CCCCC1 (stereo not drawn)	·	·	·	·	·	i
